Tests used:
Settings in all cases: concentration: 1 μM, replicates: in singlicate; n = 1
[1] = tested on: T1, ERK1
T1 construct: gene MAPK3

[2] = tested on: T2, ERK2
T2 construct: gene MAPK1

[3] = tested on: T3, ERK3
T3 construct: gene MAPK6

[4] = tested on: T4, ERK4
T4 construct: gene MAPK4

[5] = tested on: T5, ERK5
T5 construct: gene MAPK7

[6] = tested on: T6, ERK8
T6 construct: gene MAPK15

[7] = tested on: ERN1
[8] = tested on: T7, FAK
T7 construct: gene PTK2

[9] = tested on: FER
[10] = tested on: FES
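Note: KINOMEscan kinase panel screen.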

Row | SMILES | %Inh [1] [%] | %Inh [2] [%] | %Inh [3] [%] | %Inh [4] [%] | %Inh [5] [%] | %Inh [6] [%] | %Inh [7] [%] | %Inh [8] [%] | %Inh [9] [%] | %Inh [10] [%]
1 | COCCOCCOc1cc2ncc3c4ccc(C#N)cc4[nH]c3c2cc1OC | 9 | 6 | 2 | 0 | 0 | 36 | 0 | 16 | 0 | 17
2 | CN1CCN(Cc2cccc(-c3ccc4c(Nc5ccc(Oc6ccccc6)cc5)ccnc4c3)c2)CC1 [GW578342] | 4 | 0 | 0 | 9 | 0 | 0 | 11 | 0 | 4 | 4
3 | COc1cccc(-c2ccc3c(NC(=O)C4CC4)n[nH]c3n2)c1 [SB-710903] | 0 | 0 | 0 | 8 | 0 | 11 | 0 | 0 | 0 | 0
4 | COC(=O)Nc1nc2cc(Oc3ccc(NC(=O)Nc4cc(C(F)(F)F)ccc4F)cn3)ccc2[nH]1.Cl.Cl [GW681170] | 8 | 0 | 0 | 1 | 0 | 95.3 | 0 | 0 | 23 | 0
5 | COc1ccc(-c2coc3ccc(-c4nnc(SCc5ccc(OC)c(C(F)(F)F)c5)o4)cc23)cc1 | 8 | 24 | 0 | 3 | 2 | 2 | 44 | 10 | 0 | 4
6 | O=C(Nc1n[nH]c2nc(-c3ccc(O)cc3)ccc12)C1CC1 [SB-710363] | 0 | 0 | 0 | 0 | 63 | 90.2 | 0 | 0 | 0 | 0
7 | COc1ccc(CNC(=O)NC2CCN(c3ccnc(Nc4ccc(F)cc4)n3)CC2)cc1 [GSK1379788] | 0 | 0 | 0 | 0 | 0 | 0 | 0 | 0 | 17 | 0
8 | Cl.c1ccc(-c2ccc3c(Nc4ccc5[nH]ncc5c4)ccnc3c2)nc1 [GW440137] | 10 | 0 | 4 | 34 | 0 | 0 | 5 | 0 | 15 | 0
9 | c1ccc(-c2cnc3nccnn23)cc1 [AH20685] | 8 | 0 | 0 | 0 | 0 | 0 | 0 | 0 | 0 | 11
10 | CC(C)c1nc(-c2cccc(NS(=O)(=O)c3c(F)cccc3F)c2F)c(-c2ccnc(Nc3ccc(N4CCOCC4)nc3)n2)s1 [GSK2008607] | 0 | 0 | 9 | 42 | 2 | 93.5 | 65 | 32 | 71 | 23

Source: article PMC5540273 (PLoS ONE, 2017)
